# Active and inactive are the calls of the source.
# Legend:
# Albumin (Bos taurus) = Albumin (Bos taurus) (UniProt P02769); assay: compounds binding labelled BSA control protein – biochemical, small-molecule microarray, Alexa647 label, 635/667 nm fluorescence, artefact control for SMM control protein annotation, profiling panel (AID 1118); details: BSA-A647 binding, fluorescence 635 nm, higher = more signal;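 further: score merges 667 nm emission intensity and signal-to-noise per printed compound spot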
# Sequence of Albumin (Bos taurus) (P02769 whole entry, looked up): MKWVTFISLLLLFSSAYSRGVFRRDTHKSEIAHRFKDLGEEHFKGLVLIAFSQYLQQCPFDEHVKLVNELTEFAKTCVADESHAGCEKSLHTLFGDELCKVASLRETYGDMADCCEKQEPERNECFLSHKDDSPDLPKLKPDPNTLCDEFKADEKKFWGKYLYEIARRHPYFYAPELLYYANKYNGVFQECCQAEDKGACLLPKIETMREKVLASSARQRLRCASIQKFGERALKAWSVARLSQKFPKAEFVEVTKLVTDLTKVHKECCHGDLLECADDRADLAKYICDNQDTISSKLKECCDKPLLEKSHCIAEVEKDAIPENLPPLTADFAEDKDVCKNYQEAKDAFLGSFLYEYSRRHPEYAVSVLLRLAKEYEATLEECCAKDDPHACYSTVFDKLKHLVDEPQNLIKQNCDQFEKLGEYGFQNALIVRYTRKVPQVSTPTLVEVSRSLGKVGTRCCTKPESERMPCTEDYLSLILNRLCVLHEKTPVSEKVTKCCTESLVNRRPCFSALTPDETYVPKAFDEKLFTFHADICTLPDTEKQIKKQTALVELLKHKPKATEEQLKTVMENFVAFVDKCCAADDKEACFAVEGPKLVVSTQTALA
# [1] = probe aXIP binding to arrayed compounds – biochemical, NeuroSMM set, 635/667 nm fluorescence, primary screen (AID 1119); details: small-molecule microarray, higher = more signal, called active from +8 up or from −8 down;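 further: probe is the protein aXip251-270 applied at 1 µg/mL to compound-printed slides; binding of probe to printed compounds measured as 667 nm fluorescence plus signal to noise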
# [2] = probe aNOTCH3 binding on compound microarray – biochemical, small-molecule microarray, 635/667 nm fluorescence, primary screen (AID 1120); details: higher = more signal;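 further: probe is a biotin-tagged antibody raised against NOTCH3 rather than NOTCH3 protein; score merges spot fluorescence near 667 nm with spot signal to noise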
# [3] = probe aNOTCH2 binding on compound microarray – biochemical, small-molecule microarray, 635/667 nm fluorescence, primary screen (AID 1121); details: higher = more signal;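 further: score merges feature fluorescence read at 667 nm with its signal to noise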
# [4] = target: Carbonic anhydrase 2 (Homo sapiens) (UniProt P00918); assay: compounds binding carbonic anhydrase 2 – biochemical, small-molecule microarray, Alexa647-labelled CAII, profiling panel (AID 1122); details: CAII-A647 binding fluorescence, higher = more signal
# [5] = COS7 lysate on small-molecule microarray, probe aHis, 635 nm (AID 1123); details: COS7 cell lysate, fluorescence, higher = more signal;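 further: z-score combines 667nm fluorescence intensity with signal-to-noise per printed compound spot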
# [6] = probe aLAP1 signal on lysate-treated microarray – cell lysate, small-molecule microarray, COS7 lysate, primary screen (AID 1124); details: probe aLAP1, fluorescence, higher = more signal;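 further: lysate comes from COS7 cells expressing LAP1 and is applied at 0.3 µg/mL; score merges spot fluorescence near 667 nm with signal-to-noise over triplicate slides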
# Sam68 (KHDRBS1) = assay: compounds binding KHDRBS1 protein – biochemical, small-molecule microarray, 635 nm fluorescence, primary screen (AID 1125); details: higher = more signal;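 further: score merges 667 nm channel intensity with signal to noise over triplicate slides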
# [7] = test system: Chordin-like protein 2 (CHRDL2); assay: compounds binding chordin-like 2 – biochemical, small-molecule microarray, 635 nm fluorescence, primary screen (AID 1126); details: fluorescence 635 nm, higher = more signal;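 further: printed compound slides probed with Chrdl2 protein at 4 µg/mL for 1 h at 4 C; score merges 667 nm emission intensity with signal to noise over three replicate slides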
# [8] = target: Concanavalin-A (Canavalia ensiformis) (UniProt P02866); assay: compounds binding concanavalin A lectin – biochemical, small-molecule microarray, Alexa647 label, 635 nm, artefact control for SMM control protein annotation, primary screen (AID 1127); details: ConA-A647 binding fluorescence, higher = more signal;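 further: z combines 667 nm emission intensity with signal-to-noise across three replicate slides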
# Sequence of Concanavalin-A (Canavalia ensiformis) (P02866 whole entry, looked up): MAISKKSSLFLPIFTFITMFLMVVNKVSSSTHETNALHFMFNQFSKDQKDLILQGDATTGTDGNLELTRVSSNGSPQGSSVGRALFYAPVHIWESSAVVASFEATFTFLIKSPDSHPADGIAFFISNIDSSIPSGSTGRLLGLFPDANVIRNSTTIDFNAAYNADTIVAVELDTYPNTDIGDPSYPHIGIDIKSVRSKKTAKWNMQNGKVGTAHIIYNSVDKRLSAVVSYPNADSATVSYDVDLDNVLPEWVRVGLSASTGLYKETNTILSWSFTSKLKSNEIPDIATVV
Structure (SMILES),composite z-score (Albumin (Bos taurus)),composite Z-score [1],composite z-score [2],composite z-score [3],composite z-score [4],composite z-score [5],composite z-score [6],composite z-score (Sam68 (KHDRBS1)),composite z-score [7],composite z-score [8]
O=C1O[C@H](c2ccccc2)[C@H](c2ccccc2)N2[C@H]1[C@@H](C(=O)NC[C@H](O)c1ccccc1)[C@]1(C(=O)Nc3ccc(C#CCCO)cc31)[C@H]2c1ccccc1OCCO,0.695,1.27 (inactive),-0.0581,-0.0666,0.597,2.38,0.728,1.29,-0.189,1.02
C=CCC(OC(C)=O)[C@@H]1[C@@H](N(Cc2ccc(-c3ccccc3)cc2)C(=O)c2ccc(C)cc2)c2cc(OCCCO)ccc2N1C(=O)c1ccc2ccccc2c1 (stereo not given in full),0.608,-0.46 (inactive),0.0282,-0.127,-0.104,0.756,-0.031,-0.15,0.0542,-0.328
CN(C)CCCNC(=O)[C@@H]1c2ccccc2C(=O)N(C2Cc3ccccc3C2)[C@H]1c1ccc(CO)cc1,0.274,0.0516 (inactive),-0.45,0.197,0.505,0.132,0.682,1.3,-0.0701,0.491
[N-]=[N+]=Nc1ccccc1[C@@H]1OC(c2ccc(OCCCO)cc2)=N[C@]1(Cc1ccccc1)C(N)=O,0.503,-0.0189 (inactive),0.0694,-0.0149,0.724,1.07,-0.247,0.495,-0.178,0.0171
CCC[C@@H]1C=C(C(=O)OCC)[C@H](c2ccccc2)N1S(=O)(=O)c1ccc(C)cc1,0.854,0.142 (inactive),0.341,0.273,0.214,-0.0844,1.29,1.3,0.0538,1.11
NC(=O)NCC#Cc1ccc2c(c1)[C@]1(C(=O)N2)[C@H](C(=O)Nc2nc3ccccc3s2)[C@H]2C(=O)O[C@H](c3ccccc3)[C@H](c3ccccc3)N2[C@@H]1c1ccc(OCCO)cc1,0.0054,0.367 (inactive),-0.0956,-0.238,0.136,0.408,0.109,-0.137,-0.258,0.318
COCCCNC(=O)[C@@H]1c2ccccc2C(=O)N(Cc2cc(C(F)(F)F)cc(C(F)(F)F)c2)[C@H]1c1ccc(CO)cc1,-0.873,-0.0722 (inactive),0.531,0.0282,0.685,1.68,-0.182,0.299,-0.716,-1.06
COCCOC(=O)N1C(=O)[C@@]2(c3cc(C#CC4(O)CCCCCC4)ccc31)[C@H](C(=O)N1CCc3cc(OC)c(OC)cc3C1)[C@H]1C(=O)O[C@H](c3ccccc3)[C@H](c3ccccc3)N1[C@@H]2c1ccc(O)cc1,0.609,0.413 (inactive),0.163,0.0012,0.638,1.58,0.773,1.29,0.34,1.16
CC(C)C[C@H]1NC(=O)[C@@H](C)NC(=O)[C@@]23C(=O)N[C@@H](Cc4ccccc4)C2[C@H](C)[C@@]2(C)O[C@H]2C3/C=C/C/C=C\CNC1=O (stereo not given in full),0.239,-0.162 (inactive),-0.189,-0.202,0.686,0.394,-0.0995,0.997,0.831,0.124
CCOC(=O)C[C@H]1[C@H](OC(=O)c2cc3ccccc3oc2=O)[C@@H](NC(=O)C2CCCCC2)c2cc(OCCCO)ccc2N1C(=O)Cc1ccc(OC)cc1,0.259,0.127 (inactive),1.41,-0.0111,0.51,0.988,0.319,0.736,0.328,-0.146
CN(C)CCCC[C@@H]1NC(=O)[C@H]2C[C@@H](C(=O)NCc3ccc(F)cc3)[C@@H](c3ccc(O)cc3)N2C1=O,-0.734,1.79 (inactive),-0.136,-0.0423,0.757,2.25,0.0507,1.16,1.13,1.15
O=C1NC(=O)C2C1C=CC(C(O)c1cccc(O)c1)N2Nc1ccc(Cl)cc1Cl (stereo not given),0.33,-0.136 (inactive),-0.0043,0.0592,0.757,1.4,-0.452,-1.81,-0.474,-0.0019
CCOC(=O)C1=C[C@@H](C(C)(C)C)N(S(=O)(=O)c2ccc(C)cc2)[C@H]1c1ccccc1Cl,0.981,0.102 (inactive),0.0203,0.0423,0.223,1.72,0.472,1.32,-0.584,1.12
C=CC[C@]1(C(=O)OC)N=C(c2ccc(OCCCO)cc2)O[C@H]1c1ccccc1N=[N+]=[N-],-0.899,0.0557 (inactive),0.734,0.26,0.429,2.87,0.198,1.3,1.14,1.09
COc1cccc(OC)c1C(=O)O[C@H]1[C@@H]2OC(=O)[C@H](Cc3cccc(Br)c3)C/C=C/C[C@@H](Cc3cccc(Br)c3)C(=O)O[C@H]2[C@@H](OC)O[C@@H]1CO,0.33,0.878 (inactive),-0.122,-0.105,0.628,1.2,0.56,1.06,0.351,0.293
[N-]=[N+]=NCc1ccccc1[C@H]1OC(c2ccc(OCCCO)cc2)=N[C@@]1(Cc1ccccc1)C(=O)N1CCOCC1,0.912,0.475 (inactive),0.754,0.294,0.55,2.97,0.204,1.3,-0.0573,1.14

Structure (SMILES),composite z-score (Albumin (Bos taurus)),composite Z-score [1],composite z-score [2],composite z-score [3],composite z-score [4],composite z-score [5],composite z-score [6],composite z-score (Sam68 (KHDRBS1)),composite z-score [7],composite z-score [8]
COC(=O)[C@@]1(Cc2ccc(F)cc2)[C@H]2c3cc(C(=O)N4CCCC4)n(CCO)c3C[C@H]2CN1C(=O)c1ccccc1,0.503,-0.196 (inactive),0.329,0.227,0.753,3.45,0.393,-2.03,-1.04,-0.242
COc1ccc([Si](C)(C)[C@@H]2[C@@H](CC(=O)N(CCO)Cc3ccccc3)O[C@]3(C(=O)N(Cc4ccc(N5CCC5=O)cc4)c4ccccc43)[C@H]2C)cc1,0.212,-0.272 (inactive),-0.178,-0.218,-0.23,0.711,-0.161,0.0201,0.508,0.783
[N-]=[N+]=NCc1ccccc1C[C@]1(C(=O)N2CCCCC2)N=C(c2ccc(OCCCO)cc2)O[C@H]1c1ccccc1,-0.0604,0.397 (inactive),0.23,-0.0323,0.564,1.22,-0.0174,0.979,-1.02,0.717
COCCOC(=O)N1C(=O)[C@@]2(c3cc(C#CCC(C(=O)OC)C(=O)OC)ccc31)[C@H](C(=O)N1CCc3cc(OC)c(OC)cc3C1)[C@H]1C(=O)O[C@H](c3ccccc3)[C@H](c3ccccc3)N1[C@@H]2c1ccc(O)cc1,-0.129,0.131 (inactive),0.23,-0.0715,0.213,1.72,0.617,1.17,1.05,0.919
NC(=O)NCC#Cc1ccc2c(c1)[C@]1(C(=O)N2)[C@H](C(=O)N2CCCCCCC2)[C@H]2C(=O)O[C@H](c3ccccc3)[C@H](c3ccccc3)N2[C@@H]1c1ccc(O)cc1,0.408,-0.573 (inactive),1.38,0.796,0.341,1.2,0.624,1.07,1.2,1.09
CCCCC(=C=CC[C@@H](O)c1cccc(OCCO)c1)CCO,0.319,-0.462 (inactive),-0.119,-0.142,0.34,0.592,0.0297,0.158,-0.596,-0.0305
C#CCN(C/C=C/c1ccccc1)[C@H](CO[Si](C)(C)C(C)(C)C)c1ccccc1,0.491,-0.12 (inactive),-0.125,-0.229,-0.33,-0.0873,0.0021,0.102,-0.167,-0.111
CN1C(=O)C2C(C1=O)C1C=C(c3ccc(CO)cc3)C2C(c2cccs2)N1C (stereo not given),0.935,0.891 (inactive),-0.0044,-0.146,0.76,0.784,1.08,0.47,-0.125,1.18
CN(C)CCCNC(=O)[C@@]1(Cc2ccccc2I)c2ccccc2C(=O)N(Cc2ccccc2)[C@H]1c1ccc(CO)cc1,-0.6,-0.307 (inactive),-0.467,-0.247,0.362,3.21,1.41,1.3,0.613,1.09
O=c1cccc(-c2ccccc2C(F)(F)F)o1,0.747,0.3 (inactive),0.583,0.581,0.354,0.491,-0.148,-0.519,-0.223,-0.407
COC(=O)[C@@]1(Cc2ccc(OC)cc2)[C@H]2c3cc(C(=O)N4CCCC4)n(CCc4ccc(OC)c(Br)c4)c3C[C@H]2CN1C(=O)c1ccccc1,1.01,-0.004 (inactive),0.0305,0.162,0.895,2.78,1.11,0.251,0.257,-0.234
COCCOC(=O)N1C(=O)[C@@]2(c3cc(C#CCNC(N)=O)ccc31)[C@H](C(=O)NC[C@H](O)c1ccccc1)[C@H]1C(=O)O[C@H](c3ccccc3)[C@H](c3ccccc3)N1[C@@H]2c1ccc(OCCO)cc1,0.472,-0.102 (inactive),0.0018,-0.2,0.355,0.245,0.666,1.26,0.285,1.02
COCCOC(=O)N1C(=O)[C@@]2(c3cc(C#CC4(O)CCCCCC4)ccc31)[C@H](C(=O)NC[C@H](O)c1ccccc1)[C@H]1C(=O)O[C@H](c3ccccc3)[C@H](c3ccccc3)N1[C@@H]2c1ccc(O)cc1,0.456,-0.275 (inactive),-0.0362,-0.0846,0.618,1.51,1.42,1.16,-0.112,1.09
C=CCNC(=O)[C@H]1[C@@H]2C(=O)O[C@@H](c3ccccc3)[C@@H](c3ccccc3)N2[C@@H](c2ccccc2OCCO)[C@]12C(=O)N(C(=O)OCCOC)c1ccccc12,0.813,-0.104 (inactive),-0.161,-0.153,0.567,1.96,0.883,1.21,0.414,1.13
CCCCC(O)C1C=CC2C(=O)NC(=O)C2N1Nc1ccc(Cl)cc1Cl (stereo not given),0.891,0.593 (inactive),0.23,0.0264,0.253,2.54,0.0614,0.0434,-0.452,0.255
C=CC[C@@]1(C(=O)O)N=C(c2ccc(OCCCO)cc2)O[C@@H]1c1ccccc1CN=[N+]=[N-],0.557,-0.632 (inactive),0.0991,-0.147,0.596,1.9,0.0424,0.826,0.439,1.05

# — PubChem BioAssay
